The list is not random: actives were taken first. Their share in the collection is about 32%.
CYP2C19 inhib – blockers of cytochrome P450 2C19 activity – biochemical, luminescence, ADME assay, primary screen | P33261 | CYP2C19 Supersomes, luciferin-H EGE luminescence, 30 min | inhibition, % at 5 µM | hit rate 21% among 96,000;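 active means CYP2C19 inhibition above a set limit at 5 µM in the primary screen, cut at about 50% in these data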;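 further: plate controls were negative control wells for no effect and 2.5 mM tranylcypromine positive control for full effect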
PostGolgi ctrl – growth inhibition of yeast control strain, primary screen, counter-screen for post-Golgi transport modulator project. efflux-deficient yeast background strain, growth absorbance A615, 16 h. hit rate 5% among 98,000. inhibition, % at 10 µM
PostGolgi yeast – phenotypic screen on post-Golgi transport, primary screen. post-Golgi transport phenotypic cell assay. AID 739, 2007. hit rate 0.9% among 98,000. inhibition, % at 10 µM;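 further: yeast cells grown in 1536-well plates; yeast grown about 18 h at 30C before absorbance read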
CYP2C9 inh – blockers of cytochrome P450 2C9 activity – biochemical, luminescence, ADME assay, primary screen; hit rate 20% among 96,000; AID 777, 2007; inhibition, % at 5 µM; CYP2C9 Supersomes, luciferin-H conversion; P11712;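 active means blocking of liver enzyme CYP2C9 beyond about 50% at 5 µM, limit read from the data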
Target sequence (P11712 whole entry, looked up): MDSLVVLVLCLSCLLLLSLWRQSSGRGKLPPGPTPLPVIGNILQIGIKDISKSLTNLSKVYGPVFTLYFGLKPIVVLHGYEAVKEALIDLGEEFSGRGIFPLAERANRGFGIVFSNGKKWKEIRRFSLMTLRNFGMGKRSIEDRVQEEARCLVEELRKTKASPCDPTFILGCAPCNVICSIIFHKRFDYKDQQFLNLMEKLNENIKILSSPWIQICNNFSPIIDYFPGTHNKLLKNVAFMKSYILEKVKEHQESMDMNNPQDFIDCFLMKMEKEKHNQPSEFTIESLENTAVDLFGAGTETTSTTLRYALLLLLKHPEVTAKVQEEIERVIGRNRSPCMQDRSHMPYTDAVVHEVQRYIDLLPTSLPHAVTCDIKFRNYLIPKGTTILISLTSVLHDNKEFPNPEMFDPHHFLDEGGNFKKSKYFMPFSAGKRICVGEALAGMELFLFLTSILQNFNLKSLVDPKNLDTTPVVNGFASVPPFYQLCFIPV
CYP2C19 activ – human CYP2C19 activators, primary screen, biochemical, luminescence | Cytochrome P450 2C19 (Homo sapiens), P33261 | recombinant CYP2C19, luciferin-H EGE luminescence; active compounds read high; 0 = fully inhibited enzyme, 1 = untreated enzyme | activation factor at 5 µM | 96,000 tested, under 10 active | AID 1025, 2008;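 active means activation factor of at least 2 at 5 µM in the primary screen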;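 further: 0 = wells with 2.5 mM tranylcypromine and 1 = vehicle-only wells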
CYP2C9 activ – human CYP2C9 activators, primary screen, biochemical, luminescence; AID 1024, 2008; recombinant CYP2C9, luciferin-H conversion; active compounds read high; factor 1 = untreated enzyme, 0 = blocked; hit rate 1.4% among 96,000; Cytochrome P450 2C9 (Homo sapiens), P11712; activation factor at 5 µM;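 active means activation factor of 2 or more for CYP2C9 at a 5 µM dose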;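 further: 0 = sulfaphenazole-blocked wells and 1 = vehicle-only wells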
* = called active by the depositor; . = no result given. Unless noted, no stated cut-off is given here; in the data, active means inhibition above about 30%; inactive means the rest.

SMILES	CYP2C19 inhib	PostGolgi ctrl	PostGolgi yeast	CYP2C9 inh	CYP2C19 activ	CYP2C9 activ
Cc1cccc2nc(C(F)(F)F)nc(=O)n12	7	6	5	8	0.9	0.9
O=C1C2ON(c3ccccc3)C(c3ccccn3)C2C(=O)N1c1ccc(Br)cc1 (stereo unspecified)	39	6	-5	74*	0.6	0.3
COc1ccc(OC)c(C2CC(=O)c3c([nH]c(C(=O)OCC4CCCO4)c3C)C2)c1 (stereo unspecified)	36	19	1	66*	0.6	0.3
COc1ccc(CC(=O)NNC(=S)Nc2ccc(Br)cc2)cc1	42	10	1	52*	0.6	0.5
COc1ccc2c(C(=O)CN(C)C3CCCCC3)c[nH]c2c1	.	-1	5	.	.	.
Cc1ccc(C(=O)NCc2ccco2)cc1S(=O)(=O)Nc1cccc(Cl)c1	87*	17	-6	98*	0.1	0
CCC(=O)N(CC(=O)Nc1sc(C)c(C)c1C(N)=O)C1CCCCC1	2	-2	6	4	1	1
COCc1cc(C)nc(SCC(=O)c2ccc(O)c(O)c2)c1C#N	40	5	11	-19	0.6	1.2
CC(C)C(c1nnnn1Cc1ccc(F)cc1)N1CCN(Cc2ccc3c(c2)OCO3)CC1 (stereo unspecified)	87*	23	-4	72*	0.1	0.3
Cn1c(SCC(=O)Nc2ccc3nc(SCC(=O)N4CCCC4)sc3c2)nnc1-c1ccccc1	20	10	3	43	0.8	0.6
C=CCn1c(SCc2ccccc2)nc2scc(-c3ccc(C)o3)c2c1=O	12	3	-24	27	0.9	0.7
COc1ccc(C(=O)N2CCN(c3nnnn3-c3ccccc3)CC2)cc1OC	0	4	4	2	1	1
CCCCc1nnc(SCCSc2nnc(CCCC)n2N)n1N	-4	8	0	12	1	0.9
Cc1cccc(NC(=O)C2CCCN2C(=O)OCC(C)C)c1C (stereo unspecified)	.	35*	-3	.	.	.
CC(C)n1c2ccccc2c2nc3ccccc3nc21	4	46*	1	15	1	0.9
Cc1ccc(CNC(=O)CCc2ccc(S(=O)(=O)NC3CCCCC3)cc2)cc1	52*	21	-6	69*	0.5	0.3
C=CCN(CC=C)c1cnn(-c2nc3ccccc3[nH]2)c(=O)c1Cl	56*	7	-2	54*	0.4	0.5
O=C(O)CSc1nnc(Cn2cnc3ccccc32)n1CCc1ccccc1	-2	-2	5	13	1	0.9
Cc1ccc(N2CC(C(=O)NCc3ccc4c(c3)OCO4)CC2=O)cc1C (stereo unspecified)	8	13	-3	-124	0.9	2.2*
Cc1ccc(NC(=S)NCc2ccc3c(c2)OCO3)c(C)c1	90*	4	0	29	0.1	0.7
CCOc1ccc(/C(O)=C2\C(=O)C(=O)N(c3cc(C)on3)C2c2ccccc2OC)cc1 (stereo unspecified)	-1	15	10	-9	1	1.1
O=C(CCCNS(=O)(=O)c1cccc2nsnc12)NCCc1ccccc1	50	4	-6	0	0.5	1
N#CC(C(=O)OC1CCCCC1)c1nc2ccccc2nc1N1CCOCC1 (stereo unspecified)	6	40*	0	10	0.9	0.9
NC(=O)c1ccc(C2SCC(=O)N2Cc2ccccc2)cc1 (stereo unspecified)	23	4	1	16	0.8	0.8
COc1ccc(NC(C)=O)cc1NC(=O)CN1CCN(CC(=O)Nc2ccc(Cl)cc2)CC1	67*	12	-1	25	0.3	0.8
Cn1c(SCC(=O)NC(c2ccccc2)c2ccccc2)nnc1-c1cccs1	37	0	12	46	0.6	0.5
Cc1ccc(CNC(=O)C2CCN(S(=O)(=O)c3cnc[nH]3)CC2)cc1	16	-2	23	90*	0.8	0.1
COc1ccc(C(=O)N(CN2CCCC2=O)c2nccs2)cc1OC	1	-9	-1	9	1	0.9

Compound activity deposited in PubChem BioAssay by several laboratories.
